Screening results (PubChem)
Only some compounds are listed: those with a hit (about 3.4% of all), similar ones and a draw of the others.
PAFAH2 inh: inhibitors of human PAFAH2 | Q99487 | recombinant PAFAH2, FP-rhodamine activity probe, fluorescence polarization | inhibition, % at 3.39 µM | 340,000 compounds, 0.99% hits | AID 492956;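 active = inhibition above the mean over all tested compounds plus 3 SD, cut at about 30% in these data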;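 also: inhibitors block probe labeling of enzyme so polarization drops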
PAFAH1B3 FP inh: inhibitors of human PAFAH1B3 | inhibition, % at 3.39 µM | AID 492972 | 340,000 compounds, 0.28% hits | Q15102 | recombinant PAFAH1B3, FP-rhodamine probe, fluorescence polarization;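 active = inhibition above the screen-wide average of all tested compounds plus 3 SD, cut at about 25% in these data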
pPAFAH FP inh: inhibitors of human plasma PAF acetylhydrolase (pPAFAH) | recombinant pPAFAH, FP-rhodamine probe fluorescence polarization | inhibition, % at 3.39 µM | 330,000 compounds, 1.5% hits;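 active = inhibition above the mean inhibition across the screen plus 3 SD, cut at about 25% in these data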;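 also: inhibitors block binding of the rhodamine activity-based probe so polarization drops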
PAFAH1B2 inh: blocks human PAF acetylhydrolase 1b catalytic subunit 2. recombinant PAFAH1B2, FP-rhodamine activity probe, fluorescence polarization. inhibition, % at 3.39 µM. 340,000 compounds, 1.2% hits. AID 492953;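 active = inhibition above the mean of all tested compounds plus 3 SD, cut at about 24% in these data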
PP1 inh: counter-screen for PP5 inhibitors: inhibitors of human PP1-alpha | 320,000 compounds, 0.9% hits | inhibition, % at 6.7 µM | purified PP1alpha, OMFP fluorescence;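 active = inhibition above the mean inhibition of all tested compounds plus 3 SD, computed separately for each screening campaign, cut at about 15% in these data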
PP5 primary: blocks human protein phosphatase 5 activity | P53041 | purified PP5c, OMFP substrate fluorescence | inhibition, % at 6.7 µM | 320,000 compounds, 0.18% hits;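 active = inhibition above the campaign's mean inhibition across all tested compounds plus 3 SD, cut at about 9.5% in these data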
Target sequence (P53041 whole entry, looked up): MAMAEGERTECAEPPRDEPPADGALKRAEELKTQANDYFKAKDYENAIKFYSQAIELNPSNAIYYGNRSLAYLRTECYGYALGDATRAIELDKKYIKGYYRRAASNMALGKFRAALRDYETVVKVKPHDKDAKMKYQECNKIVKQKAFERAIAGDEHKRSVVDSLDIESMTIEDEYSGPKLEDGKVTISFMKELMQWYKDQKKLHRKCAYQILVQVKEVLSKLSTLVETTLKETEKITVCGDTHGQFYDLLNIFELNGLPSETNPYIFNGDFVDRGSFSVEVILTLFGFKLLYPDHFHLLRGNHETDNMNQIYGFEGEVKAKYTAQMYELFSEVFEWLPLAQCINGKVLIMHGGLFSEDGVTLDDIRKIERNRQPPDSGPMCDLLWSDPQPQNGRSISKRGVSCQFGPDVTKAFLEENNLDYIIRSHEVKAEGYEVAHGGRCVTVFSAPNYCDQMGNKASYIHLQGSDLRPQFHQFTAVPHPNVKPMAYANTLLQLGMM
pPAFAH FP conf: pPAFAH (human) inhibition, confirmed | inhibition, % at 3.39 µM | recombinant pPAFAH, FP-Rh probe fluorescence polarization | shares compounds with pPAFAH FP inh | 2,300 compounds, 72% hits;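 active = mean inhibition of the triplicate above the hit cutoff set for the earlier primary screen, cut at about 25% in these data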
Hits are given with their value; – = inactive; · = no result shown.

SMILES	PAFAH2 inh	PAFAH1B3 FP inh	pPAFAH FP inh	PAFAH1B2 inh	PP1 inh	PP5 primary	pPAFAH FP conf
N#CC1=C(N)N2C(=C(C#N)C1c1ccc(Br)cc1)Nc1ccccc12 (stereo not drawn)	·	·	63.2	·	–	–	70.6
C=CCOc1ccc(C(=O)c2ccccc2)c(OCC(=O)NC2(C#N)CCCC2)c1	–	–	35	–	–	–	–
CN(C)c1ccc(N2C(=O)CSC2=S)cc1	–	–	37	–	–	–	–
COc1ccc(-c2csc(NC(=O)c3ccc(C(C)(C)C)cc3)c2C(=O)O)cc1	·	·	36.8	·	–	–	40.9
CC1=Nc2ccccc2/C1=C/c1sc(=N)n(-c2nccs2)c1O	–	–	56	–	–	–	51
CCCC(=O)OCCNc1cc(SCc2ccco2)c2nonc2c1[N+](=O)[O-]	–	–	78	–	–	–	–
COc1cccc(CNC(=O)c2ccc(COc3ccccc3)cc2)c1	–	–	–	–	–	–	·
O=c1nc(/C=C/c2cccn2-c2ccc([N+](=O)[O-])cc2)cc(C(F)(F)F)[nH]1	–	–	36	–	–	–	–
CCOC(=O)c1c(C)[nH]c(N=Nc2cc(C(=O)O)cc(C(=O)O)c2)c1C	–	–	35.0	–	–	–	–
COc1ccc(CC(=O)OC(C)CN2CCCC2)cc1 (stereo not drawn)	–	–	–	–	–	–	·
O=C(/C=C/c1cccc(Cl)c1)Nc1ccncc1	–	–	–	–	–	–	·
O=C(OCC(=O)N1CCN(C(=O)c2ccco2)CC1)c1cc(S(=O)(=O)Nc2ccc(Cl)cc2)ccc1O	–	–	62	33	–	–	68
COc1cc(C(=O)OCn2nnc3ccccc3c2=O)cc(OC)c1OC	–	–	–	–	–	–	·
CN=C1SC(CC(=O)Nc2ccc(F)cc2F)C(=O)N1/N=C(\C)c1cccc(OCC(=O)O)c1 (stereo not drawn)	–	–	–	–	–	–	·
CCN(CC)C(C(=O)Nc1ccc2c(c1)OCO2)c1ccccc1 (stereo not drawn)	–	–	44	–	–	–	–
COc1ccc(S(=O)(=O)/N=C2/NC(=O)/C(=C\c3ccco3)S2)cc1	–	–	35	–	–	–	–
Cc1cccn2c(=O)c(C=O)c(Sc3ncccn3)nc12	–	–	–	–	–	–	·
CCc1nc(-c2ccccc2)cc(=O)[nH]1	–	–	40	–	–	–	–
O=C1C(CSCc2ccccc2)NC(=S)N1c1ccccc1 (stereo not drawn)	·	·	37	·	–	–	–
O=C(/C=C/c1cccc([N+](=O)[O-])c1)Nc1cc(C(=O)O)cc(C(=O)O)c1	–	–	–	–	–	–	·
Cc1[nH]c2ccccc2c1N=Nc1ccccc1C(=O)O	–	–	47	–	–	–	31
Cc1ccc(S(=O)(=O)N2CCN(CC(=O)Nc3ccccc3Cl)CC2)cc1	–	–	–	–	–	–	·
CC(=O)Nc1ccc(N/C(C)=C/C(=O)c2cccnc2)cc1	–	–	–	–	–	–	·
Cc1ccccc1NC(=O)c1sc2nc3c(c(-c4ccco4)c2c1N)CCC3	–	–	36	–	–	–	–
COc1ccc(C(C(=O)NCC2CCCO2)N(Cc2cccs2)C(=O)c2snc(C(N)=O)c2N)cc1OC (stereo not drawn)	–	–	38	–	–	–	–
SMILES	PAFAH2 inh	PAFAH1B3 FP inh	pPAFAH FP inh	PAFAH1B2 inh	PP1 inh	PP5 primary	pPAFAH FP conf
OCCN1CCN(CCCN2c3ccccc3Sc3ccc(Cl)cc32)CC1	–	–	39	–	–	–	33
COc1ccc(/C(N)=N/OC(=O)c2ccc(OC)c([N+](=O)[O-])c2)cc1OC	–	–	–	–	–	–	·
N=c1oc2ccc(Br)cc2cc1C(=O)NCc1ccccc1	–	–	–	–	–	–	·
Cc1ccc(C(=O)N2CCN(Cc3ccccc3)CC2)o1	–	–	–	–	–	–	·
C/C=C/c1ccc(OCC(=O)OCC(=O)NC2CC2)c(OC)c1	–	–	·	–	·	·	·
CCN(CC)c1ccc(NS(=O)(=O)c2ccc3c(c2)oc(=O)n3C)c(C)c1	–	–	40	–	–	–	44
O=C(CSc1nc2ccccc2[nH]1)N1CCN(c2ccc(F)cc2)CC1	–	–	–	–	–	–	·
Clc1cccc(Cl)c1Cn1cnc(=NCc2ccco2)c2[nH]cnc21	–	–	–	–	–	–	·
COCCCn1c(=O)c2sccc2n2c(CCCC(=O)NCC3CCCO3)nnc12 (stereo not drawn)	–	–	–	–	–	–	·
Cc1cc(C)c(Nc2cc(S(=O)(=O)O)c(N)c3c2C(=O)c2ccccc2C3=O)c(C)c1	83	46	89	63	25	–	92
COc1ccccc1-n1c(SCC(=O)Nc2cccc3ccccc23)nc(O)cc1=O	–	–	38	–	–	–	–
COc1cc(C(=O)Oc2c(CN3CCOCC3)cc(Cl)c3cccnc23)cc(OC)c1OC	–	–	39.5	–	–	–	–
O=C(OCC(=O)N(Cc1ccccc1)Cc1ccccc1)c1ccccc1NCCO	–	–	–	–	–	–	·
O=C(O)/C=C/C(=O)NCc1cn(-c2ccccc2)nc1-c1cccc(Br)c1	–	–	–	–	–	–	·
COc1cc(/C=C/C(=O)OCC(=O)c2ccc(OC(F)F)cc2)ccc1O	–	–	–	–	·	·	·
COc1cc(C(=O)O[C@H]2C/C(C)=C/CC[C@]3(C)O[C@@H]3C(O)C2C(C)C)cc(OC)c1OC (stereo partly drawn)	–	–	–	–	–	–	·
Cc1cc(O)ccc1N=Cc1c(C(F)(F)F)[nH][nH]c1=O	–	–	74	–	–	–	–
O=C(/C=C/c1ccco1)OCC(=O)c1ccc(OC(F)F)cc1	–	–	55	–	–	–	–
Cn1c(=O)c(C(=O)COC(=O)c2cc(C3CC3)nc3ccccc23)c(N)n(Cc2ccccc2)c1=O	·	·	–	·	–	–	·
CC1(c2cccc(Br)c2)NC(=O)N(CC(=O)c2ccc3c(c2)OCCO3)C1=O (stereo not drawn)	–	–	38	–	·	·	–
CCOc1ccc2c(c1)C(=O)c1cc(OCC(=O)O)ccc1-2	–	–	36.9	–	–	–	–
O=C(O)Cc1c[nH]c2cccc(O)c12	–	–	47	–	–	–	–
Cn1cc(C(=O)C(=O)NC2CCCCC2)c2ccccc21	–	–	–	–	–	–	·
COc1ccc(NC(=O)COC(=O)C23CC4CC(CC(O)(C4)C2)C3)cc1Cl	–	–	–	–	·	·	·
O=C1/C(=C/c2cccs2)SC(=S)N1CC(=O)N1CCCCC1CCO (stereo not drawn)	–	–	–	–	–	–	·
CC(NC(=S)Nc1cccc(F)c1)C(c1cccs1)N1CCOCC1 (stereo not drawn)	–	–	46.7	–	–	–	–
CC(C)OCCCNC(=O)c1ccc(Br)cc1	–	–	–	–	–	–	·
